# In PubChem BioAssay AID651636 (Sanford-Burnham Center for Chemical Genomics, 2012):
# About 3,000 (0.83%) of roughly 360,000 compounds were called active. Only a selection was taken, and actives are over-represented in it overall. Values without a mark were called inactive. No stated cut-off is given here; in the data, active means inhibition above about 38%; inactive means the rest.
# Molecular target: G-protein coupled receptor 183 (Homo sapiens) (UniProt P32249)
# Assay: blockers of oxysterol-driven EBI2 arrestin signaling – cell-based, luminescence, 7a,25-OHC stimulation, uHTS, primary screen (AID 651636);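 further: enzyme fragment complementation signal reports receptor beta-arrestin coupling in cells; 0% = agonist plus DMSO wells and 100% = wells without agonist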
# Details: EBI2 beta-arrestin recruitment, 7a,25-OHC stimulated, at 5 µM, stronger effect = higher value
# Chain of G-protein coupled receptor 183 (Homo sapiens) (P32249 whole entry, looked up, the tested form may be a part): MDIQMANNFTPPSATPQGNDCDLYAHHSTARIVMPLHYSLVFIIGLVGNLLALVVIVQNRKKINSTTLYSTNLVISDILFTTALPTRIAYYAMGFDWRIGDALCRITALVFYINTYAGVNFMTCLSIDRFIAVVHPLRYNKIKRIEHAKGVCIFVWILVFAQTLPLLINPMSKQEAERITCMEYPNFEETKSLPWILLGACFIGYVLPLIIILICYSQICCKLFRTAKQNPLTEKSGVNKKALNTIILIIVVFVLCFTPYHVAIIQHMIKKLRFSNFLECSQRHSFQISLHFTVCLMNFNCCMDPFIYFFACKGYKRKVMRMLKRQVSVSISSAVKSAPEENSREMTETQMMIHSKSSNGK
row,SMILES,inhibition
1,CCOc1ccc(/C=C/C(=O)N(CC)CC(=O)NCc2cccs2)cc1OC,2.03%
2,O=C(CSc1nc(C2CC2)nc2ccccc12)Nc1cccc(O)c1,-2.33%
3,COc1ccc2c(c1)C(=O)Nc1cc(Cl)ccc1N2,10.9%
4,CCc1ccc[n+](-c2nc([O-])sc2C=O)c1,7.04%
5,N#Cc1ccc(C2=CC(=O)C[C@H](c3ccc(Cl)cc3)C2)cc1,80.3% (active)
6,c1ccc(C[C@H]2CNCCN2CCC23CC4CC(CC(C4)C2)C3)cc1,-9.28%
7,O=C(c1cc2ccccc2o1)N1CCN(Cc2ccccc2)CC1,65.2% (active)
8,O=C(Cc1ccc(Cl)cc1)NCc1nc(-c2ccccc2)no1,4.5%
9,Cc1[nH]nc(SCC(=O)NCC(C)C)c1[N+](=O)[O-],-0.06%
10,CC(=O)C[C@@H]1OC[C@H](CO)N1S(=O)(=O)c1ccc(C)cc1,3.35%
11,COc1ccccc1-n1c(=S)[nH]c2c(sc(=S)n2-c2ccc(C)cc2C)c1=O,0.762%
12,CCN(CC)c1ccc(S(=O)(=O)N2CCCCC2)cc1NC(=O)C1=COCCO1,1.67%
13,CC(=O)NCCc1ccc(S(=O)(=O)N(C)C2CCS(=O)(=O)C2)cc1 (stereo not drawn),-2.21%
14,C=CCOC(=O)C1=C[C@@H](c2ccccc2)C[C@@H](OCc2ccc(CO)cc2)O1,7.13%
15,O=C(c1cc2ccccc2o1)N1CCN(c2cccc(C(F)(F)F)c2)CC1,36.7%
16,Cc1ccc(OCC(=O)N2CCN(C(=O)c3cccnc3)CC2)cc1,50.4% (active)
17,N#CC(=C1CCCC1)c1nc(-c2ccc(Cl)cc2)cs1,54.1% (active)
18,COc1ccc(C(=O)/C=C/c2ccc(OC3CSC3)cc2)cc1,60.1% (active)
19,CCC(c1nnc(SCC(=O)NNC(=O)c2ccccc2)n1Cc1ccccc1)N(C)C (stereo not drawn),72.7% (active)
20,O=C(NCCS(=O)(=O)N1CCN(c2ccc(F)cc2)CC1)c1ccc2c(c1)OCO2,5.18%
21,Cc1ccc(CSCCNC(=O)CN(c2ccc(F)cc2)S(C)(=O)=O)cc1,59% (active)
22,Cc1cc(C)cc(N(CC(=O)NCCSCc2ccco2)S(C)(=O)=O)c1,3.14%
23,COc1ccc(-c2nc(N)ncc2-c2ccc(Cl)cc2)c(O)c1,88.2% (active)
24,O=C(c1ccc(Cl)nc1)N1CCN(S(=O)(=O)c2ccc3c(c2)OCCO3)CC1,17.6%

row,SMILES,inhibition
1,COCCNc1nc2nonc2nc1N(C)Cc1ccc(C)cc1,-3.45%
2,Cc1cc(OCC(=O)N2CCN(c3ncccn3)CC2)ccc1Cl,86.6% (active)
3,O=C(c1ccccc1Oc1ccccc1)N1CCN(c2ccc(F)cc2)CC1,7.76%
4,OC[C@@H]1CN(Cc2ccncc2)C[C@H](n2cnc3c(N4CCN(c5ccccc5)CC4)ncnc32)O1,13.5%
5,CCc1nc2ccc(C(=O)N3CCN(c4cccc(Cl)c4)CC3)cc2nc1CC,-4.92%
6,CC(=O)NC(Cc1ccc(F)c(F)c1)C(=O)NC1CCN(C(=O)c2ccc(C)cc2)CC1 (stereo not drawn),1.72%
7,COc1ccccc1CNC(=O)C1CCN(c2nc3ccccc3o2)CC1,4.11%
8,Cc1cccc(OCCC(=O)OCc2csc(CC(=O)Nc3ccccc3C)n2)c1,-1.51%
9,Cc1cccc(NC(=O)CN2CCN(CC(=O)NCC3(N4CCCCC4)CCCCC3)CC2)c1C,-3.14%
10,COc1ccc(Nc2ncc(C(=O)N3CCN(c4ccccc4OC)CC3)c3ccccc23)cc1,-13.1%
11,O=C(NCCCc1ccccc1)C1CCC(=O)N(CCc2ccc(Cl)cc2)C1 (stereo not drawn),63.7% (active)
12,COc1ccccc1CNC(=O)C1CCN(C(=O)[C@@H]2Cc3ccccc3CN2)CC1,-0.14%
13,Cc1ccc(S(=O)(=O)NC2(C(F)(F)F)NC(=O)N(CCc3ccccc3)C2=O)cc1 (stereo not drawn),-2.6%
14,COc1ccccc1NC(=O)CSc1nnc(Cc2cccn2C)n1-c1ccc(F)cc1,9.51%
15,Fc1ccc(Cn2nnnc2C(c2cccs2)N2CCCCCC2)cc1 (stereo not drawn),6.98%
16,CC1CN(C(=S)Nc2cccc(F)c2)CC(C)O1 (stereo not drawn),-5.04%
17,CN1C(=O)CC(N2CCN(c3ccccn3)CC2)C1=O (stereo not drawn),1.43%
18,Cn1c(NC(=O)c2ccco2)c(-c2ccccc2Cl)c(=O)c2ccccc21,2.45%
19,CCCOC(=O)c1c(NC(=O)c2cnn3c2NC(c2ccccc2)CC3C(F)(F)F)sc2c1CCCC2 (stereo not drawn),-7.48%
20,CCN(CC(=O)NCc1cccs1)C(=O)/C=C/c1ccc(C)cc1,92% (active)
21,Cc1ccc(NC(=O)C(C)Sc2nnc(C3CC3)n2C2CC2)cc1S(=O)(=O)N1CCOCC1 (stereo not drawn),6.91%
22,CC1=C(C(=O)N(C(C)C)C(C)C)CC(CC(=O)NCC2CCCCC2)C(=O)N1Cc1ccccc1 (stereo not drawn),3.31%
23,O=C(NCCNc1ccc([N+](=O)[O-])cc1Cl)c1ccccc1F,-4.29%
24,Cc1cccc(NS(=O)(=O)c2ccc(C)c(C(=O)NCc3cccnc3)c2)c1,-2.61%

row,SMILES,inhibition
1,CC1(C)Oc2ccc(C(=O)N3CCOCC3)cc2N(CC(=O)Nc2ccccc2)C1=O,1.64%
2,COc1cc(S(=O)(=O)N(Cc2cccs2)C2CC2)ccc1-n1cnnn1,6.23%
3,COc1ccc(N2CCN(C(=O)COc3ccc4c(C)cc(=O)oc4c3)CC2)cc1,-7.37%
4,CC1=NNC(=O)C1Cc1c(Cl)cccc1Cl (stereo not drawn),9.3%
5,CC1=C/C(=N\OS(=O)(=O)c2ccccc2)C=CC1=O,-17.6%
6,COCc1cc(C)n(CC(=O)NCC2CCCO2)c(=O)c1C#N (stereo not drawn),2.55%
7,CC[C@]12c3[nH]c4cc(CCC(=O)N(C)C)ccc4c3CCN1C(=O)[C@@H](CC(=O)NCc1ccco1)C[C@@H]2C(=O)N1CCN(C(=O)c2ccco2)CC1,-5.36%
8,O=C(NNc1c2ccccc2nc2ccccc12)c1cc2ccccc2cc1O,44.6% (active)
9,CN(CC(=O)Nc1ccc(Cl)cc1)C(=O)CNC(=O)c1ccc2ccccc2c1,2.02%
10,CC(CNc1ccc([N+](=O)[O-])cc1)NC(=O)c1ccccc1Br (stereo not drawn),28.5%
11,Cc1ccc(C(=O)O)cc1S(=O)(=O)NCC1CCCO1 (stereo not drawn),-0.989%
12,O=C(COc1ccc(Cl)cc1)N1CCN(c2cccc(C(F)(F)F)c2)CC1,84.9% (active)
13,CN(C)C(=O)c1cccc(-c2cnc3sc(NCc4ccc5c(c4)OCO5)nn23)c1,-1.54%
14,O=C(/C=C/c1cccc([N+](=O)[O-])c1)N1CCN(Cc2ccccc2)CC1,53.3% (active)
15,COc1ccc(NC(=O)N2CCCC(C(=O)Nc3ccccc3OC)C2)cc1 (stereo not drawn),18.7%
16,CCCCn1nnnc1C(c1ccccc1)N1CCN(c2ccccc2OC)CC1 (stereo not drawn),1.91%
17,COc1ccc(-n2cc(-c3ccccc3)c3c(=S)nc[nH]c32)cc1,14.3%
18,COc1cccc(-c2ccc(SCC(=O)N3CCN(c4ccccc4)CC3)nn2)c1,11.8%
19,CC1CCN(S(=O)(=O)c2ccc(NC(=O)C3CC(=O)N(c4ccccc4)C3)cc2)CC1 (stereo not drawn),38%
20,CC(=O)Nc1ccc(N2C(=O)CCC2=O)cc1C,4.9%
21,CCCc1ccc(OCC(O)CN2CCN(C(=O)OCC)CC2)cc1 (stereo not drawn),22.6%
22,COc1cccc(NC(=O)CS(=O)(=O)c2cn(CC(=O)N3CCOCC3)c3ccccc23)c1,3.35%
23,COc1ccc(Br)cc1CN(C)C(=O)C1CC(=O)N(C2CCCC2)C1 (stereo not drawn),7.14%
24,CC(C)Cc1ccc(-c2cc3nc(NCc4cccc(Cl)c4)ccn3n2)cc1,47.4% (active)

row,SMILES,inhibition
1,COc1cc2c(cc1OC)CC1(CCCCC1)N=C2,7.31%
2,O=C(NCc1ccc(Cl)cc1)C(=O)NCC1CCCN1S(=O)(=O)c1cccs1 (stereo not drawn),-11.1%
3,CCOC(=O)c1cnc(SCc2nc(N)nc(Nc3ccc(OC)cc3)n2)nc1N,-2.38%
4,COC(=O)C[C@H]1C=C[C@@H](NS(=O)(=O)c2ccc(C)cc2)[C@@H](CO)O1,-0.992%
5,COc1ccccc1N1CCN(C(=O)c2cc(=O)c3cc(C)cc(C)c3o2)CC1,72.9% (active)
6,CCCn1c(NC(=O)C23CC4CC(CC(O)(C4)C2)C3)nc2ccccc21,-9.2%
7,COc1ccc(OCC(=O)N2CCN(C(=O)COc3ccccc3)CC2)cc1,50.8% (active)
8,COc1cccc(-c2cnc(OC(C)(C)C)nc2OC(C)(C)C)c1,-3.37%
9,Oc1c(CN2CCN(c3ccc(F)cc3)CC2)cc(Cl)c2cccnc12,54.1% (active)
10,CCCCCN1CC(O)=C(c2nc(-c3ccc(Cl)cc3)cs2)C1=N,-3.67%
11,COc1ccc(CCNC(=O)CCn2c(=O)c3ccccc3n(CC(=O)NCC3CCCO3)c2=O)cc1OC (stereo not drawn),-15.5%
12,C=CCN(Cc1nc(-c2cc(OC)c3c(c2)OCO3)oc1C)C1CCS(=O)(=O)C1 (stereo not drawn),-4.13%
13,Cc1cccc2cc3c(N)c(C(=O)N4CCCc5ccccc54)sc3nc12,76.1% (active)
14,CC(OC(=O)c1ccc(-n2cnnn2)cc1)C(=O)NCc1ccccc1 (stereo not drawn),-7.1%
15,O=C(Nc1ccc(S(=O)(=O)N2CCCCC2)cc1)C1CC(=O)N(c2ccc(F)cc2)C1 (stereo not drawn),45.7% (active)
16,Nc1nc(SCC(=O)N2CCN(S(=O)(=O)c3ccc(Cl)cc3)CC2)n[nH]1,-6.16%
17,CCOC(=O)[C@]12CCCC=C1N(CCC1=CCCCC1)C(=O)[C@H](CC(=O)N1CCCCC1)C2,8.47%
18,O=C(Nc1cccc(S(=O)(=O)NC2=NCCC2)c1)C1CCCCC1,-4.45%
19,Cc1ccc(CN2CC(C(=O)NNC(=O)Cn3ccc(C(F)(F)F)n3)CC2=O)cc1 (stereo not drawn),7.75%
20,Cc1cc(Cl)c2oc(C(=O)N3CCC(O)(c4ccccc4)CC3)c(C)c2c1,73.4% (active)
21,Cc1c(C)c2ccc(OCC(=O)N3CCN(c4cccc(Cl)c4)CC3)cc2oc1=O,11.5%
